According to PubChem BioAssay AID1159580 (chemical genetic matrix, 2015):
Values joined by “and” are separate entries in the source; they are usually repeats but may differ in a detail not shown here. Identical values can stand only once. The campaign covered roughly 5,500 compounds. About 2,000 (36%) were called active. About 18% were inconclusive and are not listed. Cut-off read from the data, not from the text of the source: active = normalized growth mostly below about 0.91 (no sharp cut-off); inconclusive = no clear call, values can overlap the other calls; inactive = mostly above about 0.92. The list shows a part of the results.

Experiment: chemical genetic growth profiling, strain panel (AID 1159580);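 note: tested at 20 µM; growth read once vehicle control cultures reached saturation at 30 °C; 1 = growth at the plate median or of vehicle wells; lower values mean less growth of the strain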
Conditions: S. cerevisiae deletion strains, growth OD

Measured: normalized growth

Cc1ccc(-c2cc(C(F)(F)F)nn2-c2ccc(S(N)(=O)=O)cc2)cc1
inactive: locus YAL013W, strain DEP1, stronger effect = lower value 1 | locus YAL021C, strain ccr4, stronger effect = lower value 1 | locus YAL026C, strain drs2, stronger effect = lower value 1.03 | locus YAL030W, strain snc1, stronger effect = lower value 1.03 | locus YBL061C, strain skt5, stronger effect = lower value 1.02 | locus YBR009C, strain hhf1, stronger effect = lower value 1.03 | locus YBR021W, strain FUR4, stronger effect = lower value 1 | locus YBR023C, strain chs3, stronger effect = lower value 1.02 | locus YBR171W, strain sec66, stronger effect = lower value 1.05 | locus YBR229C, strain ROT2, stronger effect = lower value 0.992 | locus YBR231C, strain swc5, stronger effect = lower value 1.05 | locus YBR279W, strain paf1, stronger effect = lower value 1.02 | locus YCL011C, strain gbp2, stronger effect = lower value 1.03 | locus YCL016C, strain dcc1, stronger effect = lower value 1.03 | locus YCL029C, strain bik1, stronger effect = lower value 1.04 | locus YCL061C, strain MRC1, stronger effect = lower value 1.02 | locus YCL069W, strain vba3, stronger effect = lower value 1.03 | locus YCR088W, strain abp1, stronger effect = lower value 1.02 | locus YDL005C, strain med2, stronger effect = lower value 1.03 | locus YDL035C, strain GPR1, stronger effect = lower value 0.979 | locus YDL040C, strain nat1, stronger effect = lower value 1.03 | locus YDL074C, strain BRE1, stronger effect = lower value 0.975 | locus YDL101C, strain DUN1, stronger effect = lower value 1.02 | locus YDL134C, strain PPH21, stronger effect = lower value 0.999 | locus YDL185W, strain tfp1, stronger effect = lower value 1.02 | locus YDL192W, strain arf1, stronger effect = lower value 0.998 | locus YDR001C, strain nth1, stronger effect = lower value 1.02 | locus YDR069C, strain doa4, stronger effect = lower value 1.02 | locus YDR101C, strain arx1, stronger effect = lower value 1.01 | locus YDR137W, strain rgp1, stronger effect = lower value 1.02 | locus YDR150W, strain NUM1, stronger effect = lower value 1 | locus YDR159W, strain sac3, stronger effect = lower value 1.02 | locus YDR162C, strain NBP2, stronger effect = lower value 0.988 | locus YDR195W, strain ref2 1.05 | locus YDR297W, strain sur2, stronger effect = lower value 1.02 | locus YDR318W, strain mcm21, stronger effect = lower value 1.02 | locus YDR334W, strain swr1, stronger effect = lower value 1.04 | locus YDR335W, strain msn5, stronger effect = lower value 1.03 | locus YDR388W, stronger effect = lower value 1.01 | locus YDR392W, strain spt3, stronger effect = lower value 1.03 | locus YDR502C, strain sam2, stronger effect = lower value 1 | locus YEL003W, strain gim4, stronger effect = lower value 1.03 | locus YEL037C, strain rad23, stronger effect = lower value 1.03 | locus YEL061C, strain CIN8 (second series), stronger effect = lower value 1.04 | locus YEL061C, strain CIN8, stronger effect = lower value 0.994 | locus YER015W, strain faa2, stronger effect = lower value 1.03 | locus YER016W, strain bim1, stronger effect = lower value 1.03 | locus YER110C, stronger effect = lower value 1.02 | locus YER111C, strain swi4, stronger effect = lower value 1.05 | locus YER155C, strain BEM2 (second series), stronger effect = lower value 1.04 | locus YER155C, strain BEM2, stronger effect = lower value 1.01 | locus YER167W, strain BCK2, stronger effect = lower value 0.998 | locus YFR010W, strain ubp6, stronger effect = lower value 1.04 | locus YGL078C, strain dbp3, stronger effect = lower value 0.996 | locus YGL086W, strain mad1, stronger effect = lower value 0.991 | locus YGL167C, strain pmr1, stronger effect = lower value 1.04 | locus YGL173C, strain kem1, stronger effect = lower value 1.01 | locus YGL227W, strain vid30, stronger effect = lower value 1.04 | locus YGL240W, strain doc1, stronger effect = lower value 1.04 | locus YGL248W, strain PDE1, stronger effect = lower value 0.996 | locus YGL253W, strain hxk2, stronger effect = lower value 1.02 | locus YGR078C, strain PAC10, stronger effect = lower value 1.01 | locus YGR135W, strain pre9, stronger effect = lower value 1.02 | locus YGR229C, strain SMI1, stronger effect = lower value 0.998 | locus YGR252W, strain gcn5, stronger effect = lower value 0.962 | locus YHR013C, strain ard1, stronger effect = lower value 1.06 | locus YHR027C, strain rpn1, stronger effect = lower value 1.03 | locus YHR030C, strain SLT2, stronger effect = lower value 1.01 and 0.968 | locus YHR079C, strain IRE1 (second series), stronger effect = lower value 1.02 | locus YHR079C, strain IRE1, stronger effect = lower value 0.963 | locus YHR094C, strain hxt1, stronger effect = lower value 1.01 | locus YHR129C, strain ARP1, stronger effect = lower value 1 | locus YHR142W, strain chs7, stronger effect = lower value 1.03 | locus YHR200W, strain rpn10, stronger effect = lower value 1.01 | locus YIL066C, strain RNR3, stronger effect = lower value 0.994 | locus YIL073C, strain SPO22, stronger effect = lower value 0.994 | locus YIL125W, strain kgd1, stronger effect = lower value 1.01 | locus YIR030C, strain dcg1, stronger effect = lower value 1.01 | locus YJL092W, strain hpr5, stronger effect = lower value 1.02 | locus YJL095W, strain BCK1 (second series), stronger effect = lower value 1.02 | locus YJL095W, strain BCK1, stronger effect = lower value 1.04 and 0.974 | locus YJL115W, strain asf1, stronger effect = lower value 1.03 | locus YJL129C, strain trk1, stronger effect = lower value 1.06 | locus YJL134W, strain LCB3, stronger effect = lower value 1 | locus YJL154C, strain vps35, stronger effect = lower value 1.02 | locus YJL164C, strain tpk1, stronger effect = lower value 1.03 | locus YJL166W, strain qcr8, stronger effect = lower value 1.01 | locus YJL168C, strain set2, stronger effect = lower value 1.02 | locus YJL187C, strain SWE1 (second series), stronger effect = lower value 1.03 | locus YJL187C, strain SWE1, stronger effect = lower value 1.02 | locus YJR043C, strain POL32, stronger effect = lower value 1.01 | locus YJR066W, strain TOR1, stronger effect = lower value 0.974
